# Gal4-VP16 FLuc: VP16 counterscreen qHTS for inhibitors of ROR gamma transcriptional activity. Drosophila S2 Gal4-VP16 UAS-luciferase, luminescence, 20 h. actives 3.5% (n = 310,000). Potency, µM (highest dose often 53.6 µM), for the others: at the highest dose activity, negative = inhibition, usual class: inhibitors;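 further: Gal4-VP16 expression switched on by copper sulfate through the metallothionein promoter; potency means the concentration at half of the fitted maximal effect; nearly all actives have a fitted effect of over 50% in size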
# DT40 TDP1 CPT: qHTS for Inhibitors of human tyrosyl-DNA phosphodiesterase 1 (TDP1): qHTS in cells in presence of CPT | chicken DT40 Tdp1-/-;hTDP1 cells + 20 nM CPT, ATP luminescence, 48 h | Potency, µM (top dose mostly 46.2 µM), inactives show top-dose activity change, negative = growth inhibition, hits mostly inhibitors | actives 12% (n = 420,000) | AID 686979, 2013; further: potency means the concentration at half of the fitted maximal effect; nearly all actives have a fitted effect of over 55% in size
#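 Cell growth measured by CellTiter-Glo luminescence after a minimum 48 h, 37 C compound exposure with 20 nM CPT in Tdp1-knockout DT40 cells stably expressing hTDP1, seeded 400/well; qHTS titration format.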
# RORg inh: qHTS for inhibitors of ROR gamma transcriptional activity | AID 2551, 2010 | Drosophila S2 Gal4-RORgamma UAS-luciferase reporter, 20 h | Potency, µM (series often up to 53.6 µM), without a hit: top-dose activity change, negative = inhibition, actives largely listed as inhibitors | Nuclear receptor ROR-gamma (Mus musculus), P51450 | actives 5.4% (n = 310,000); further: potency means the concentration at half of the fitted maximal effect; nearly all actives have a fitted effect of over 60% in size
# Target sequence (P51450 whole entry, looked up, the tested form may be a part): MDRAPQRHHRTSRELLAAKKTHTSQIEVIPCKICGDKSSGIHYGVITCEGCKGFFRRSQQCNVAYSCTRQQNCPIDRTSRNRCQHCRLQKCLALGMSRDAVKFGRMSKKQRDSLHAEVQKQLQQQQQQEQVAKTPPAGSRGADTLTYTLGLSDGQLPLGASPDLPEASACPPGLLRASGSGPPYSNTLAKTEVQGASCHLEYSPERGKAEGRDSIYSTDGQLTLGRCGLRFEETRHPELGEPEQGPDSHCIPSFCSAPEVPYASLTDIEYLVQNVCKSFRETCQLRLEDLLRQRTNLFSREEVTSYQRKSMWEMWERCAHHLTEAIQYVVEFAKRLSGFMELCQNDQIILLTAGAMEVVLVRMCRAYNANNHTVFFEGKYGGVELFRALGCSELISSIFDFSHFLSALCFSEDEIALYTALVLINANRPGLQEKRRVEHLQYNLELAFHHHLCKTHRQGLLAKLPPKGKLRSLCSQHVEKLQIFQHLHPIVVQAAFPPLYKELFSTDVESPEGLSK
#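 Schneider cells (Drosophila), stable Gal4 DBD–ROR gamma + UAS-luc; 1 hr cmpd preincubation; Cu2+ induction 700 uM final; 20 hr ambient; luminescence.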
# TDP1 cell noCPT: qHTS for Inhibitors of human tyrosyl-DNA phosphodiesterase 1 (TDP1): qHTS in cells in absence of CPT; DT40 Tdp1-/- hTDP1 cells, no CPT, ATP luminescence, 48 h; Potency, µM (highest dose often 46.2 µM), for inactives: at the highest dose activity change, negative = growth inhibition, actives largely listed as inhibitors; actives 15% (n = 420,000); AID 686978, 2013; further: potency means the concentration at half of the fitted maximal effect; nearly all actives have a fitted effect of over 55% in size
#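 Cells were dispensed at 400 per well, compounds added by pin tool, plates incubated ≥48 hr at 37 °C, then CellTiter-Glo added for 30 min at room temperature before luminescence reading. Line: DT40 Tdp1-/- complemented with hTDP1; camptothecin omitted.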
# IL1B secr inh: qHTS for Inhibitors of Inflammasome Signaling: IL-1-beta AlphaLISA Primary Screen; THP-1 LPS/ATP IL-1B secretion, AlphaLISA, 16 h; stronger effect = lower value; activity change, % at 57.5 µM; actives 4.7% (n = 360,000); AID 743279, 2014; in the data active means activity change below about -50%; inconclusive means mostly about -30% to -49%
#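 THP-1 cells pretreated 1 hr with compounds (up to 57.5 uM final), then stimulated with LPS (250 ng/mL final) plus ATP (1.25 mM final); secreted IL-1B measured by AlphaLISA after 16 hr, decreased signal indicating inhibition.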
# ELG1 repair inh: qHTS screen for small molecules that inhibit ELG1-dependent DNA repair in human embryonic kidney (HEK293T) cells expressing luciferase-tagged ELG1. Potency, µM (titrated, usually from 46.1 µM), for inactives: top-dose activity change, negative = inhibition, actives largely listed as inhibitors. actives 2.3% (n = 330,000). HEK293T ELG1-luciferase reporter, luminescence, 16 h; DNA damage induced by 5-fluorouridine; further: potency means the concentration at half of the fitted maximal effect; nearly all actives have a fitted effect of over 55% in size
#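 5-Fluorouridine DNA damage + compound/DMSO, 2,000 cells/well, 16 h, 37 °C/5% CO2. ONE-Glo, 30 min RT, luminescence. Readout = decrease in reporter signal.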
# * marks the source's active call; other numbers are inactive results; ? = inconclusive; nt = no result given; ! = not active in a repeat; [ ] = another dose, or the depositor's remark. In the library only some 21% were active in any assay of this set; here they are far more common. Unless noted, the call rests on the fitted dose curve; in most records, active means well fitted curve in the direction sought with a large enough effect; inconclusive means small, poorly fitted or top-dose-only effect, or another doubt; inactive means no such curve, though single readings can be large; an effect the other way counts as inactive or inconclusive. On the % scale 0 is the no-effect control and ±100 the full control effect.
SMILES,Gal4-VP16 FLuc,DT40 TDP1 CPT,RORg inh,TDP1 cell noCPT,IL1B secr inh,ELG1 repair inh
CCCCn1c(N)c(C(=O)OCCOC)c2nc3ccccc3nc21,5%,3%,-6%,-26%,nt,8.2µM*
COc1cc(OC)cc(C(=O)Nc2ccc(Br)cc2C(=O)c2ccccc2)c1,-9%,-10%,-9%,-25%,38,-15%
CC1CC[C@@]2(NC1)OC1CC3C4CC[C@@H]5CC(O)CC[C@@]5(C)C4CC[C@]3(C)C1C2C (stereo partly specified),4%,nt,-35%,nt,nt,nt
Cc1ccc(-c2cc(NC(=O)c3ccccc3)on2)cc1,7%,-16%,-20%,-12%,-7,?
COC(=O)[C@@H]1C[C@@]2(O)[C@H](O)[C@H](O)[C@H](O)C[C@H]2N1Cc1cccnc1,-3%,nt,8%,nt,nt,nt
COc1cc(C)c(C(=O)CC(=O)c2c(C)cc(OC)cc2C)c(C)c1,nt,15µM*,nt,12µM*,131,nt
CC1([N+](=O)[O-])COP(=O)(Nc2cccc(F)c2)OC1 (stereo unspecified),nt,-2%,nt,6%,22,nt
C[C@H]1[C@@H](OC(=O)CCC(=O)O)O[C@@H]2OC3(C)CC[C@H]4[C@H](C)CC[C@@H]1[C@@]24OO3,nt,0.12µM*,nt,0.11µM*,nt,nt
CCn1nc(/C=C/c2ccccc2)nc2c(=O)n(C)c(=O)nc1-2,2%,1.6µM*,28%,2.1µM*,-110*,-3%
CCc1ccc2nc(N3CCC(C(=O)N4CCC5(CC4)OCCO5)CC3)sc2c1,?,12µM*,?,16µM*,-25,?
CS(=O)(=O)c1ccc(C2=C(CNC(=O)c3nccs3)[C@H]3CC[C@@H](C2)N3CCOc2ccccc2)cc1,nt,-16%,nt,?,7,nt
CC1N(C)c2cc(NC(=O)c3ccco3)c(P(=O)(Nc3ccc([N+](=O)[O-])cc3)N3CCOCC3)cc2C1(C)C (stereo unspecified),-4%,4.6µM*,?,5.2µM*,-55*,18µM*
O=C(CCN1CCOCC1)NCC(=O)Nc1ccc(Br)cc1C(=O)c1ccccc1,1%,-6%,-11%,-27%,-18,9%
C[C@H]1CCCC(=O)CCC/C=C/c2cc(O)cc(O)c2C(=O)O1,?,-4%,-10%,?,-13,21µM*
CC(=NCCC1=CCCCC1)c1c(O)n(-c2ccccc2)c(=O)[nH]c1=O,12%,-6%,9%,?,?,-17%
CC(C)c1ccc(N2C(=O)NC(=O)/C(=C\c3cnc(-c4ccccc4)nc3)C2=O)cc1,-2%,?,1%,?,-4,?
COC(=O)C1=C(c2ccc(F)cc2OCc2ccccc2)C[C@@H]2CC[C@H]1N2C(=O)NC1CC1,nt,16µM*,nt,?,-3,14%
O=c1[nH]c(=S)n(-c2ccc(Cl)cc2)c(O)c1C=Nc1ccc(N2CCOCC2)cc1,3%,-20%,?,1%,15,0%
CCN(CC)CCNC(=O)c1nn(-c2ccc(C)cc2)c(=O)c2c1c1ccccc1n2C,2%,-14%,-20%,21µM*,-4,1%
COC(=O)C1=C(c2ccc(F)cc2OCc2ccccc2)C[C@@H]2CC[C@H]1N2C,nt,23µM*,nt,16µM*,-18,4%
CC(C)OCCCNC(=O)c1c(N)n(CC2CCCO2)c2nc3ccccc3nc12 (stereo unspecified),-8%,?,13%,-29%,-64*,9.2µM*
COc1ccc(-c2nn3c(=O)cc(CN4CCN(S(=O)(=O)c5ccc(C)cc5)CC4)nc3s2)cc1,nt,21µM*,nt,16µM*,nt,nt
Cn1c(O)c(C=NC2CCCCCC2)c(=O)[nH]c1=S,-1%[10 µM],-17%,15%,15%,-9,5%
COC(=O)C1=C(c2ccc3ccccc3c2)C[C@@H]2CC[C@H]1N2C(=O)NCc1ccc(F)cc1,nt,?,nt,16µM*,-7,0%
Cc1ccc(Cn2cccc(C(=O)Nc3nnc(C)s3)c2=O)cc1,nt,-23%,nt,-22%,nt,nt
SMILES,Gal4-VP16 FLuc,DT40 TDP1 CPT,RORg inh,TDP1 cell noCPT,IL1B secr inh,ELG1 repair inh
CC(=O)N1CC2CC(C1)c1cccc(=O)n1C2 (stereo unspecified),6%,14%,-9%,-2%,nt,nt
Cc1ccc(-c2n[nH]c(=S)n2-c2ccccc2)cc1,?,14µM*!,?,?,16,10%
c1cc2c(cc1[C@H]1OC[C@H]3[C@@H]1CO[C@H]3c1ccc3c(c1)OCO3)OCO2,nt,?,nt,?,-21,11%
CC(C)CN1CC2(CCN(C(=O)Oc3ccccc3)CC2)C1,-2%,8%,-26%,3%,nt,nt
CC(C)CCCC(C)C1CCC2C3CC(O)[C@@]4(O)CC(O)CC[C@@]4(C)C3CC[C@@]12C (stereo partly specified),-15%,?,-27%,18µM*,nt,nt
CCN(CC)c1ccc(N=Cc2c(O)n(-c3ccccc3C)c(=O)[nH]c2=O)cc1,3%,23µM*,6%,?,-7,0%
C[C@]12CCC3C(CC[C@@H]4C[C@H](O)CC[C@]34C)C1CCC2=O (stereo partly specified),nt,?,nt,?,0,-5%
COc1ccc(C2C=C(c3ccccc3)Nc3nc(NC(=O)/C=C/c4ccccc4Cl)nn32)cc1 (stereo unspecified),nt,5.2µM*,nt,3.7µM*,nt,nt
CN1C(=O)c2ccccc2Sc2ccc(NC(=O)NCc3ccc(Cl)cc3)cc21,nt,23µM*,nt,16µM*,nt,nt
Cc1ccc2c(c1)C1CN(C)CCC1N2C(=O)c1ccccc1NS(=O)(=O)c1cccc(C(F)(F)F)c1 (stereo unspecified),-7%,?,-9%,13µM*,-5,3%
Cc1cc(C(=O)Cn2nnc(-c3ccc(Cl)cc3)n2)c(C)n1-c1ccccc1,22µM*,-18%,?,?,?,1%
O=C1N=C2SCCN2C(=O)C1Cc1ccc(Cl)cc1 (stereo unspecified),4%,?,8%,-18%,nt,nt
O=C(Nc1ccc(Cl)c(Cl)c1)O/N=C/c1ccncc1,?,?,33%,?,-94*,2%
CS(=O)(=O)N1CCC2(CCCN(Cc3ccncc3)C2)CC1,2%,0%,-20%,-3%,nt,nt
CC12CC[C@H]3[C@@H](CCC4(O)C[C@H](O)CCC34/C=N/NC(=O)c3ccccc3F)C1(O)CCC2C1=CC(=O)OC1 (stereo partly specified),-10%,2%,7%,21%,-1,?
CC(C)c1ccc(C(O)P(=O)(OCc2ccccc2)c2ccc(N(C)C)cc2)cc1 (stereo unspecified),-8%,?,41%,26µM*,?,?
Clc1ccc(-c2csc3ncnc(Sc4nnnn4C4CC4)c23)cc1,nt,5µM*,nt,3.2µM*,nt,nt
